Among the data in PubChem BioAssay AID488984 (The Scripps Research Institute Molecular Screening Center, 2010) are inhibition values, retold here.

Each structure is given as a SMILES string. Unmarked numbers belong to inactive results. Active and inactive are the calls of the source. Cut-off read from the data, not from the text of the source: active = inhibition above about 55%; inactive = the rest.

In this test the test system is SARS coronavirus 3C-like protease (3CLpro, nsp5). Kind of test: blockers of SARS 3CLpro activity – biochemical, fluorescence, set 2, late-stage follow-up (AID 488984). As to conditions: recombinant 3CLpro, fluorogenic peptide cleavage; at 100 µM; stronger effect = higher value.
Usually inhibition stands for the drop in the measured response relative to a control, in per cent. With `CC(C)(C)NC(=O)C(c1cccnc1)N(C(=O)c1ccco1)C1CC1` (configuration not stated), the inhibition was -1.64%.

Take `CC(C)c1ccc(N(C(=O)c2ccc(C#N)cc2)C(C(=O)NC(C)(C)C)c2cccnc2)cc1` (configuration not stated): the inhibition is -3.85%.

In the case of `CC(C)(C)NC(=O)C(c1ccsc1)N(C(=O)c1ccc(C(F)(F)F)nc1)c1ccc(OCF)cc1` (configuration not stated), the inhibition is 21.3%.

Turning to `CC(C)(C)NC(=O)C(c1ccsc1)N(C(=O)Cn1nnc2ccccc21)c1ccc(NS(C)(=O)=O)cc1` (configuration not stated), the inhibition was 89.5% (active).

Consider `CC(C)(C)NC(=O)C(c1cccnc1)N(C(=O)Cc1cccnc1)C1CC1` (configuration not stated), for which the inhibition was 7.01%.

As to `CC(C)(C)NC(=O)C(c1cccnc1)N(C(=O)c1n[nH]c2ccccc12)c1ccc(C(C)(C)C)cc1` (configuration not stated), the inhibition was 20.6%.

With `CC(C)c1ccc(N(C(=O)c2ccc(C#N)cc2)C(C(=O)NC(C)(C)C)c2ccsc2)cc1` (configuration not stated), the inhibition is -5.45%.

With `CC(C)(C)NC(=O)C(c1cccnc1)N(C(=O)c1ccc(C#N)cc1)C1CC1` (configuration not stated), the inhibition was -4.03%.

With `CC(C)(C)NC(=O)C(c1ccsc1)N(C(=O)Cc1cccc2ccccc12)C1CC1` (configuration not stated), the inhibition was 16.5%.

As to `CC(C)c1ccc(N(C(=O)c2ccc(C(F)(F)F)nc2)C(C(=O)NC(C)(C)C)c2cccnc2)cc1` (configuration not stated), the inhibition is -15.3%.

Consider `CC(C)(C)NC(=O)C(c1cccnc1)N(C(=O)Cc1c[nH]c2ccccc12)c1ccc(F)cc1` (configuration not stated), for which the inhibition was 5.7%.

In the case of `CC(C)(C)NC(=O)C(c1cccnc1)N(C(=O)c1ccc(C(F)(F)F)nc1)c1ccc(C(C)(C)C)cc1` (configuration not stated), the inhibition is 8.39%.
